Screening results as filed in PubChem.
HT1080 IDH1KD tx – qHTS for induction of synthetic lethality in tumor cells producing 2HG: qHTS for the HT-1080-IDH1KD cell line; HT-1080 IDH1 knockdown viability, ATP luminescence, 48 h; Potency, µM (titrated, usually from 46.1 µM), for the others: top-dose activity, negative = toxicity, usual class: cytotoxic; 360,000 tested, 2% active;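 further: potency means the concentration at half of the fitted maximal effect; 0% = DMSO wells and -100% = cell-free medium wells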
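Assay cells: HT-1080 with IDH1 knockdown, 750 per well, RPMI/5% FBS. Exposure: 48 h at 37 °C following 2 h pre-incubation. Read: CellTiter-Glo luminescence; fitted concentration-response, curve class assigned.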
DT40 TDP1 no CPT – qHTS for Inhibitors of human tyrosyl-DNA phosphodiesterase 1 (TDP1): qHTS in cells in absence of CPT | 420,000 tested, 15% active | DT40 Tdp1-/- hTDP1 cells, no CPT, ATP luminescence, 48 h | Potency, µM (doses to about 46.2 µM), for inactives: at the highest dose activity change, negative = growth inhibition, actives largely listed as inhibitors; further: potency means the concentration at half of the fitted maximal effect; nearly all actives have a fitted effect of over 55% in size
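Stably hTDP1-transfected Tdp1-null chicken DT40 cells were treated with library compounds minus camptothecin and grown for at least 48 hr at 37 °C, after which cellular ATP was quantified by luminescence.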
HT1080NT lethal – qHTS for induction of synthetic lethality in tumor cells producing 2HG: qHTS for the HT-1080-NT fibrosarcoma cell line; HT-1080-NT fibrosarcoma viability, CellTiter-Glo ATP luminescence, 48 h; Potency, µM (series often up to 46.1 µM), inactives show at the highest dose activity, negative = less viability, most hits filed as cytotoxic; 360,000 tested, 1.6% active; AID 686970, 2013;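 further: NT is the 2HG producing partner of a matched IDH1 knockdown line; potency means the concentration at half of the fitted maximal effect; 0% = DMSO-treated cells and -100% = media-only wells without cells; nearly all actives have a fitted effect of over 55% in size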
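Viability by CellTiter-Glo luminescence after 48 h compound exposure at 37C of HT-1080-NT cells (750/well, RPMI, 5% FBS). % activity scaled between DMSO wells and medium-only wells, then curve-fitted and categorized by curve class.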
IL-1B inflam inh – qHTS for Inhibitors of Inflammasome Signaling: IL-1-beta AlphaLISA Primary Screen. AID 743279, 2014. 360,000 tested, 4.7% active. activity change, % at 57.5 µM. THP-1 LPS/ATP IL-1B secretion, AlphaLISA, 16 h; active compounds read low; in the data active means activity change below about -50%; inconclusive means mostly about -30% to -49%
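THP-1 cells pretreated 1 hr with compounds (up to 57.5 uM final), then stimulated with LPS (250 ng/mL final) plus ATP (1.25 mM final); secreted IL-1B measured by AlphaLISA after 16 hr, decreased signal indicating inhibition.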
TDP1 cell CPT – qHTS for Inhibitors of human tyrosyl-DNA phosphodiesterase 1 (TDP1): qHTS in cells in presence of CPT | 420,000 tested, 12% active | Potency, µM (highest dose often 46.2 µM), without a hit: at the highest dose activity change, negative = growth inhibition, usual class: inhibitors | chicken DT40 Tdp1-/-;hTDP1 cells + 20 nM CPT, ATP luminescence, 48 h; further: potency means the concentration at half of the fitted maximal effect; nearly all actives have a fitted effect of over 55% in size
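Cell growth measured by CellTiter-Glo luminescence after a minimum 48 h, 37 C compound exposure with 20 nM CPT in Tdp1-knockout DT40 cells stably expressing hTDP1, seeded 400/well; qHTS titration format.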
Numbers without * were called inactive; i = inactive; ? = inconclusive; / = no result shown; [ ] = remark or other dose. Only some compounds are listed: those with a hit (about 19% of all), similar ones and a draw of the others. Unless noted, the call rests on the fitted dose curve; in most records, active means well fitted curve in the direction sought with a large enough effect; inconclusive means small, poorly fitted or top-dose-only effect, or another doubt; inactive means no such curve, though single readings can be large; an effect the other way counts as inactive or inconclusive. Unless noted, on the % scale 0 is the no-effect control and ±100 the full control effect.

SMILES	HT1080 IDH1KD tx	DT40 TDP1 no CPT	HT1080NT lethal	IL-1B inflam inh	TDP1 cell CPT
CC1CCc2[nH]c3ccc(C(=O)N(C)CC(=O)Nc4ccc(F)cc4)cc3c2C1 (stereo not drawn)	?	10µM*	-12%	i	?
COC(=O)c1c(NC(=O)C2COc3ccccc3O2)sc2c1CCN(C(=O)OC)C2 (stereo not drawn)	7%	21µM*	7%	?	16µM*
Cc1ccc(NC(=O)c2ccc(Cl)c(S(=O)(=O)N3CCCCCC3)c2)nc1	-13%	?	?	-8	-30%
Nc1nc2ccccc2n1/N=C/c1ccc(Br)cc1	10%	16µM*	7%	11	?
Cc1ccc(NC(=O)CSc2nnc(-c3n[nH]c4ccccc34)n2-c2ccccc2)c(C)c1	?	?	-25%	-51*	15µM*
CCc1c(C#N)c(SCCC(=O)Nc2ccc(F)cc2)nc2c1C(=O)CC(C)(C)C2	?	?	?	-30	16µM*
COc1ccc(CCNC(=O)CSc2nnc(-c3cccc(C)c3)o2)cc1OC	-1%	-2%	2%	-18	-24%
C/C(=N\OCC(=O)NC12CC3CC(CC(C3)C1)C2)c1cc2ccccc2o1	?	?	?	-91*	21µM*
CC(C)C(C(=O)NCc1ccccc1)N(C)Cc1ccc(Cl)c(Cl)c1 (stereo not drawn)	?	?	?	0	?
Cc1cn2c(=O)cc(COc3cccc(NC(=O)c4ccccc4Cl)c3)nc2s1	/	13µM*	/	/	?
COc1ccc(CC(=O)Nc2ccc(S(=O)(=O)NC(C)C)cc2)cc1	-19%	?	-4%	23	?
O=C1CC(SCc2nc3ccccc3[nH]2)C(=O)N1c1ccc(F)cc1 (stereo not drawn)	-1%	18µM*	4%	17	?
Cc1c(Br)cc(C(=O)NC2CCCCC2)c(C)c1C	6%	-29%	2%	16	?
COc1ccc(-c2oc3ccc(C)cc3c(=O)c2O)cc1OC	/	?	/	/	12µM*
O=C(c1cccc(F)c1)N1CCC2(CC1)CCN(c1ncccn1)CC2	/	18µM*	/	/	?
COc1cc(CNC(=O)c2cc(-c3cc(F)ccc3OC(C)C)n[nH]2)cc(OC)c1	?	?	?	?	16µM*
C#CCNC(=O)c1csc([C@@H]2O[C@H](CO)[C@@H](O)[C@H]2O)n1	?	?	9%	13	16µM*
O=C(Nc1nc2ccccc2s1)C1CCN(S(=O)(=O)c2cc([N+](=O)[O-])ccc2Cl)CC1	16µM*	15µM*	?	-21	15µM*
COc1ccc(-c2cnc3c(NC(C)=O)cc(-c4cccc(C(=O)N(C)C)c4)cn23)cc1OC	-1%	13µM*	-21%	-18	21µM*
CCCc1cc(C(=O)N2CCCC(N3CCN(c4ccccc4C)CC3)C2)n(C)n1 (stereo not drawn)	-1%	?	-3%	10	16µM*
Cc1ccc(C2CC(c3ccc(Cl)cc3)=NNC2=O)cc1 (stereo not drawn)	-3%	?	-4%	-13	-12%
CCOc1ccc(S(=O)(=O)N2CCCCC2)cc1NC(=O)C1CCC1	-3%	-22%	7%	3	-8%
CCOC(=O)c1c(C)[nH]c(C)c1C(=O)COC(=O)c1ccc(S(=O)(=O)N(CC)CC)cc1	-25%	-16%	0%[9.24 µM]	7	-20%
